The values below come from publication PMC4336329 (PLoS ONE, 2015).

Among all 310,000 compounds or so, about 14,000 (4.5%) showed an effect of 50% or more. Effects have a minus sign here. The list comes from a sample in which strong results are over-represented; it also holds similar structures and randomly drawn compounds.
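Further: peak tail current of the secondary pulse compared with the same well before compound.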

The target of this assay is human ether-à-go-go-related gene (hERG) potassium channel (human, UniProt Q12809). Description: primary screen, population patch clamp on CHO cells stably expressing hERG; higher = less effect of the substance.
human ether-à-go-go-related gene (hERG) potassium channel, sequence (Q12809 whole entry, looked up): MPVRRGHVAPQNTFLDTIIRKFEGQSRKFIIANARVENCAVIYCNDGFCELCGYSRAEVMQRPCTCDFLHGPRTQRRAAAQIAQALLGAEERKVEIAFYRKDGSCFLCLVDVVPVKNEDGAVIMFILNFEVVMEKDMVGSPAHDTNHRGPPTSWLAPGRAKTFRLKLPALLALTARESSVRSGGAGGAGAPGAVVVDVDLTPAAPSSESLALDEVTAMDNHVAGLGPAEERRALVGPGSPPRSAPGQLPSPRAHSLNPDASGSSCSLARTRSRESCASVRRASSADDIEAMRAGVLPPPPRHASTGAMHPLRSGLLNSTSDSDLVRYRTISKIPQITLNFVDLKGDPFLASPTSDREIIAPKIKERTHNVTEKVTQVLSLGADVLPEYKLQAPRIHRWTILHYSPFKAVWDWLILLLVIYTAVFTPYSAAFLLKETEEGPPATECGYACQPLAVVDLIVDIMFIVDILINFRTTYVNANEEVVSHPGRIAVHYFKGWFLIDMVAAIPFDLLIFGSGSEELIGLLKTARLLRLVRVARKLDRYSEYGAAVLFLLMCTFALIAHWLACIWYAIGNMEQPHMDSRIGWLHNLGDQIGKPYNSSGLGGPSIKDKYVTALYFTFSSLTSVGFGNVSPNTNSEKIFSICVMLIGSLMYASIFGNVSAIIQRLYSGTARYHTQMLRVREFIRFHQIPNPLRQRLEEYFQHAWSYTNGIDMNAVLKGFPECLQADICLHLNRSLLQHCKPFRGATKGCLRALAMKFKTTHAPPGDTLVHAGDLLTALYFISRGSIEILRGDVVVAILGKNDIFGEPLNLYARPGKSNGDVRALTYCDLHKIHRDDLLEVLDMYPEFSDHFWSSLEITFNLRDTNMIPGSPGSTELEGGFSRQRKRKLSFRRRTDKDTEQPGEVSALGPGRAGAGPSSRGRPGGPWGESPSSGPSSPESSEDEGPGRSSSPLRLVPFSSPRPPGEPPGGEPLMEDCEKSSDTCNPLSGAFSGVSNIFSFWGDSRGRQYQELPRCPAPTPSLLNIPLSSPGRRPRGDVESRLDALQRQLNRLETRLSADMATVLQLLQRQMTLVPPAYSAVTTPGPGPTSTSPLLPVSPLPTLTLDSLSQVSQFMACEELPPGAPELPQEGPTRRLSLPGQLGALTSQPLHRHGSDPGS
Consider `Clc1ccc(Nc2nc(NCCN3CCOCC3)nc(N3CCOCC3)n2)cc1`, for which the “hERG current change (%, negative = inhibition) at 10uM” value was -56%.
The value for `COc1ccc(CNC(=O)CN2CCN(c3ccccc3)CC2)cc1` was 3.65%.
Regarding `Cc1cc(-c2nn(-c3ccccc3F)cc2CN2CCC(O)CC2)c(C)s1`, the “hERG current change (%, negative = inhibition) at 10uM” value is given as -28.9%.
Consider `Cc1cc(C)c2nc(SCC(=O)NC(=O)c3cccn3C)cc(C)c2c1`, for which the “hERG current change (%, negative = inhibition) at 10uM” value was -2.66%.
As for `Cc1ccc2c(c1)cc(CN(Cc1cccnc1)C(=O)NCc1ccccc1)c1nnnn12`, the “hERG current change (%, negative = inhibition) at 10uM” value is recorded as -75.2%.
For `COc1cc(/C=C/C(=O)O)cc(S(=O)(=O)Nc2ccccc2SC)c1OC`, the “hERG current change (%, negative = inhibition) at 10uM” value was found to be 15.5%.
With `O=C(CCc1ccccc1)N1CCN(c2ccc(F)cc2)CC1`, the “hERG current change (%, negative = inhibition) at 10uM” value is given as -23%.
With `O=C(COc1ccccc1Cl)N1CCCC1`, the “hERG current change (%, negative = inhibition) at 10uM” value was 5.64%.
On to `COCc1ccc(C(=O)N2CCCC(C(=O)c3ccc(SC)cc3)C2)o1` (stereo not shown), for which the “hERG current change (%, negative = inhibition) at 10uM” value came to -41.6%.
Turning to `Cc1ccc(S(=O)(=O)N/N=C/c2ccccc2O)cc1`, the “hERG current change (%, negative = inhibition) at 10uM” value is 12.9%.
With `O=C(COC(=O)c1cccnc1Nc1ccccc1F)NC1CC1`, the “hERG current change (%, negative = inhibition) at 10uM” value is listed as -0.164%.
Then `O=C(Nc1ccc(F)cc1)N1CCN(c2nc3ccccc3s2)CC1`, with 1.48%; and `COC(=O)c1cccc(S(=O)(=O)N2CCOCC2)c1`, with 6.61%.
Regarding `COc1cccc(OC)c1C(=O)N1CCN(Cc2ccccc2C)CC1`, the “hERG current change (%, negative = inhibition) at 10uM” value is on record as -0.823%.
Regarding `COc1ccccc1NS(=O)(=O)c1ccc(O)c(C(=O)OCC(=O)c2ccc(Cl)cc2Cl)c1`, the “hERG current change (%, negative = inhibition) at 10uM” value is listed as 23.4%.
On to `COCCN1CC(CNC(=O)c2cc(COc3ccc(C)c(C)c3)on2)CC1=O` (stereo not shown), for which the “hERG current change (%, negative = inhibition) at 10uM” value is listed as -20.8%.
For the compound `OCCC1CN(CCCc2ccccc2)CCN1Cc1ccc(F)cc1` (stereo not shown), the “hERG current change (%, negative = inhibition) at 10uM” value was -66.6%.
As for `CC(=O)n1cc([C@H]2C=C(C(N)=O)O[C@@H](OCc3ccc(CO)cc3)C2)c2ccccc21`, the “hERG current change (%, negative = inhibition) at 10uM” value is given as -16.8%.
`O=C(NCC12CC3CC(C1)CC(CNC(=O)N1CCCC1)(C3)C2)N1CCCC1`: the “hERG current change (%, negative = inhibition) at 10uM” value was found to be -3.73%.
The value for `O=C1C2=C(SCCS2)C(=O)N1CCCO` was 4.66%; that for `O=C1c2cccc3cccc(c23)C(=O)N1CCN1CCN(CC(O)COc2ccccc2)CC1` (stereo not shown) was -60%.
`COc1ccc(NC(=O)N2CCC(n3cnc4ccccc43)CC2)cc1`: the “hERG current change (%, negative = inhibition) at 10uM” value was -28.5%.
The value for `N#CC1=C(SCC(=O)c2cc3ccccc3oc2=O)NC(=O)C(C#N)C12CCCC2` (stereo not shown) was -54.5%; that for `Cn1c(=O)n(C)c2cc(NS(=O)(=O)c3ccc(F)cc3)ccc21` was 1.38%.
Turning to `COc1ccccc1Nc1c2c(nc3ccccc13)CCC2`, the “hERG current change (%, negative = inhibition) at 10uM” value is -45.6%.
With `O=C(Cc1csc(NC(=O)Nc2cccc(Cl)c2)n1)NCc1cccnc1`, the “hERG current change (%, negative = inhibition) at 10uM” value was -53.8%.
As for `CC(C)C(CCNC1CCN(C)CC1)c1ccc(Cl)cc1` (stereo not shown), the “hERG current change (%, negative = inhibition) at 10uM” value is 11.3%.
Take `CCOc1cc(CNC(C)(C)CO)cc(Br)c1OCc1ccc(Cl)cc1Cl`: the “hERG current change (%, negative = inhibition) at 10uM” value is given as -12.1%.
For the compound `CCN(C(=O)[C@@H]1CCCN1C(=O)c1cccs1)c1nc2cc(Cl)ccc2s1`, the “hERG current change (%, negative = inhibition) at 10uM” value is on record as -36%.
`CC(=O)Nc1ccc(OS(=O)(=O)c2cc(Cl)ccc2C)cc1`: the “hERG current change (%, negative = inhibition) at 10uM” value was found to be -6.02%.
On to `O=C1c2ccccc2C(=O)N1CSc1nnnn1-c1ccccc1`, for which the “hERG current change (%, negative = inhibition) at 10uM” value was found to be -3.73%.
For `O=C(NCCCN1CCC(Cc2ccccc2)CC1)C1CCC(=O)N1C1CCCC1` (stereo not shown), the “hERG current change (%, negative = inhibition) at 10uM” value is given as 6.52%.
Turning to `Cc1nn(-c2ccccn2)c2nc(-c3cccs3)cc(C(=O)NCc3ccco3)c12`, the “hERG current change (%, negative = inhibition) at 10uM” value is -67.3%.
The value for `CC(Sc1nncn1C)C(=O)Nc1ccc(S(N)(=O)=O)cc1` (stereo not shown) was 15.7%.
As to `O=C1C(=O)N(CCS(=O)(=O)c2ccccc2)c2ccc(F)cc21`, the “hERG current change (%, negative = inhibition) at 10uM” value is recorded as 8.67%.
In the case of `O=C(Nc1ccccc1)N1C2CCC1CC(O)(c1cccnc1)C2` (stereo not shown), the “hERG current change (%, negative = inhibition) at 10uM” value stood at 8.01%.
Turning to `COc1ccc(Cn2c(CCC(=O)Nc3ccccc3OC)nc3cccnc32)cc1`, the “hERG current change (%, negative = inhibition) at 10uM” value is -3.79%.
Take `CCCCCCOC(=O)C(C#N)c1nc2ccccc2nc1N1CCN(CC)CC1` (stereo not shown): the “hERG current change (%, negative = inhibition) at 10uM” value is given as -70.2%.
Regarding `COc1ccc(Nc2c(-c3ccc(C)cc3)nc3cnccn23)cc1`, the “hERG current change (%, negative = inhibition) at 10uM” value is given as -24.5%.
As for `O=C(c1ccc(N2CCN(C(=O)c3ccccc3)CC2)cc1)c1cccc(F)c1`, the “hERG current change (%, negative = inhibition) at 10uM” value is -74.5%.
Turning to `O=[N+]([O-])c1cc(C(F)(F)F)ccc1N1CCN(S(=O)(=O)c2ccc3ccccc3c2)CC1`, the “hERG current change (%, negative = inhibition) at 10uM” value was 9.11%.
For the compound `COc1ccc(NC2CCCN(C(=O)c3oc(C)cc3C)C2)cc1OC` (stereo not shown), the “hERG current change (%, negative = inhibition) at 10uM” value is 16.2%.
Then `O=C(NCc1ccco1)c1cc(-c2cccs2)nc2ccccc12`, with -1.68%; and `CCC(C)N=CC1=C(O)C(C(=O)OC)C(C)(C)CC1=O` (stereo not shown), with -5.35%.
The value for `Cc1c(C)n(CCCN(C)C)c2ncnc(Nc3ccc(F)cc3)c12` was -50.8%; that for `CSc1ccc(/C=C(\NC(=O)c2ccco2)C(=O)N2CCCCC2)cc1` was -29.6%; that for `Cc1cccc(NC(=O)CSc2nnc(C)c(C)n2)c1` was 15.3%.
Take `CC1CC(C)CN(S(=O)(=O)N2CCCC(C(=O)NCCCN3CCOCC3)C2)C1` (stereo not shown): the “hERG current change (%, negative = inhibition) at 10uM” value is 19.1%.
The value for `CC(C)(C)c1ccc(O)c(N)c1` was 8.01%.
As for `O=C(c1ccc(-c2nc3ccccc3s2)o1)N1CCN(c2ccccc2O)CC1`, the “hERG current change (%, negative = inhibition) at 10uM” value turned out to be 11.6%.
Turning to `C#CCOC(=O)c1ccccc1C(=O)O`, the “hERG current change (%, negative = inhibition) at 10uM” value is reported as 7.07%.
For the compound `CC(=O)c1c2c3c(cccc3n(C)c1=O)C(=O)c1ccccc1-2`, the “hERG current change (%, negative = inhibition) at 10uM” value is -1.1%.
